Reference: PubChem BioAssay (NCATS)
Records with an inconclusive call do not appear. Unless noted, calls come from the whole dose curve; as a rule, active = well fitted curve in either direction with a large enough effect (not every such curve was filed as active); inconclusive = small, poorly fitted or top-dose-only effect, or another doubt; inactive = flat fitted curve, though single readings scatter.

Legend:
[1] = AP1 Signaling Pathway (AID 357); conditions: ME-180 AP-1-bla reporter, EGF-induced, beta-lactamase ratio, 5 h; at 17.2 µM (top of the series) unless noted; note: % is set by controls: 0 for no effect and ±100 for the full control effect
How it was run: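 AP-1-bla ME-180 cells with beta-lactamase reporter under AP-1 response element, stimulated with EC50 EGF; compounds titrated, 5 hours at 37 degrees Celsius. CCF4 read at 460/530 nm ratio; positive and negative modulators judged by AC50.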

[2] = NFAT Signaling Pathway (AID 444); conditions: Jurkat NFAT-bla M1, carbachol, beta-lactamase ratio, 5 h; at 17.2 µM (top of the series) unless noted;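 note: carbachol stimulus at about its EC50 of 1 µM final; % is set by controls: 0 for no effect and ±100 for the full control effect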
How it was run: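 Jurkat cells with NFAT-driven β-lactamase reporter and co-expressed M1 receptor, stimulated with carbachol (final 1 uM, ~EC50), compound titration, 5 h at 37 °C. CCF4 loaded 1 h at RT; 460/530 nm ratio gave %activity and AC50.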

[3] = Stat Signaling Pathway (AID 446); conditions: ME-180 (cervical carcinoma) SIE beta-lactamase reporter, IL-6 stimulated, 5 h; at 17.2 µM (top of the series) unless noted;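 note: ME-180 cervical cancer cells given 40 pM IL-6 alongside compound; SIE-controlled beta-lactamase reporter measured as 460/530 nm FRET emission ratio; % is set by controls: 0 for no effect and ±100 for the full control effect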
How it was run: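 Overnight-plated ME-180 cells bearing a STAT Inducible Element beta-lactamase reporter; 5 h co-exposure to compound and 40 pM IL-6; values normalized to 300 pM IL-6 and 125 nM JAK inhibitor controls.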

[4] = biological target: Glucocorticoid receptor (Homo sapiens) (UniProt P04150); assay: GR-GFP Redistribution (AID 450;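 active = compounds whose dose series gives a full or clear partial fitted curve of increased nuclear translocation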; note: potency is the fitted concentration of half-maximal effect)
Glucocorticoid receptor (Homo sapiens), sequence (P04150 whole entry, looked up): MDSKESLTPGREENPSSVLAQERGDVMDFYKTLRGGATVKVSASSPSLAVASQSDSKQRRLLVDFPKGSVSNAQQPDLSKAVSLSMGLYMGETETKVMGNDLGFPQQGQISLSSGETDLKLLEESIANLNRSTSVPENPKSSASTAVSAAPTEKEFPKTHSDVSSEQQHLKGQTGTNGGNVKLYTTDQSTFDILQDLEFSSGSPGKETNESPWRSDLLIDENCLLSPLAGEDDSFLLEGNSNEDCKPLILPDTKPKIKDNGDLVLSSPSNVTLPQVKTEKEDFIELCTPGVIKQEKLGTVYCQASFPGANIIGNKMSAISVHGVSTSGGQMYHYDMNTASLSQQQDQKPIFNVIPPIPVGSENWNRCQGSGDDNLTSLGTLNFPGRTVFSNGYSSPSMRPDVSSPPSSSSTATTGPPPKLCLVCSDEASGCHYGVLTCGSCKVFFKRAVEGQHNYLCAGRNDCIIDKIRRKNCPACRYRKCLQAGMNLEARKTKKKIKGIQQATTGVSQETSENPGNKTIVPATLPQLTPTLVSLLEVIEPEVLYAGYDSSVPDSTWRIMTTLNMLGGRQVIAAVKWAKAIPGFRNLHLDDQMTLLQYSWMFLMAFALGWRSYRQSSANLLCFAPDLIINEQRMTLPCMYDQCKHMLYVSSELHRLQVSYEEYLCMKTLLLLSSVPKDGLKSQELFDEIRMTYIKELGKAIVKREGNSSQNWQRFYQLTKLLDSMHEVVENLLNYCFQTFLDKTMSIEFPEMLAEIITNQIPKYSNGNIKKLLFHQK

Cc1occc1C(=O)OCC(=O)Nc1ccc(F)cc1
inactive: activity change, negative = inhibition [1] 17.4% | activity change, negative = inhibition [2] 1.22% | activity, negative = inhibition [3] -3.3% | Potency [4] > 20.6 µM

Oc1ccc(C=Nc2ccc3ncccc3c2)c(O)c1
inactive: activity change, negative = inhibition [1] 26.2% | activity change, negative = inhibition [2] -26.8% | activity, negative = inhibition [3] 13.2% | Potency [4] > 20.6 µM

CCc1[nH]c(=O)c(C#N)c2c1CCCC2
inactive: activity change, negative = inhibition [1] 3.3% | activity change, negative = inhibition [2] -7.46% | activity, negative = inhibition [3] 4.68% | Potency [4] > 20.6 µM

Cc1ccc(S(=O)(=O)NCC(=O)OCN2C(=O)c3ccccc3C2=O)cc1
inactive: activity change, negative = inhibition [1] 2.06% | activity change, negative = inhibition [2] -25.1% | activity, negative = inhibition [3] 9.1% | Potency [4] > 20.6 µM

Cc1cccc(N(CC(O)CN(C)C)S(=O)(=O)c2ccccc2)c1 (centres undefined)
inactive: activity change, negative = inhibition [1] -9.68% | activity change, negative = inhibition [2] -3.01% | activity, negative = inhibition [3] 3.62% | Potency [4] > 20.6 µM

CCOc1c(C)cc2[nH]c(CCC(=O)O)nc2c1C
inactive: activity change, negative = inhibition [1] 7.73% | activity change, negative = inhibition [2] -1.66% | activity, negative = inhibition [3] 7.03% | Potency [4] > 20.6 µM

N#C/C(C(=O)N1CCOCC1)=C1/SC(Cc2ccccc2)C(=O)N1c1ccccc1 (centres undefined)
inactive: activity change, negative = inhibition [1] 6.74% | activity change, negative = inhibition [2] -2.77% | activity, negative = inhibition [3] -8.3% | Potency [4] > 20.6 µM

COc1ccccc1-c1cc(-c2cc(Cl)ccc2O)n[nH]1
inactive: activity change, negative = inhibition [1] 5.68% | activity change, negative = inhibition [2] 2.8% | activity, negative = inhibition [3] 8.92% | Potency [4] > 20.6 µM

Cn1c(=O)c2c(nc(N3CCC(C(N)=O)CC3)n2CCSc2nc3ccccc3s2)n(C)c1=O
inactive: activity change, negative = inhibition [1] -0.203% | activity change, negative = inhibition [2] -5.54% | activity, negative = inhibition [3] 1.48% | Potency [4] > 20.6 µM

CN(C)c1ccc(C2C3C(=O)N(c4ccc(C(=O)O)cc4)C(=O)C3ON2c2ccccc2)cc1 (centres undefined)
inactive: activity change, negative = inhibition [1] -1.48% | activity change, negative = inhibition [2] 17.3% | activity, negative = inhibition [3] 5.33% | Potency [4] > 20.6 µM

CCOC(=O)CSC1=C(C#N)C(c2ccc3c(c2)OCO3)CC(=O)N1 (centres undefined)
inactive: activity change, negative = inhibition [1] -5.02% | activity change, negative = inhibition [2] 4.11% | activity, negative = inhibition [3] 3.81% | Potency [4] > 20.6 µM

Cc1cccc(-c2nnc3n2N=C(c2ccccc2)CS3)c1
inactive: activity change, negative = inhibition [1] -18.5% | activity change, negative = inhibition [2] -10.4% | activity, negative = inhibition [3] -6.13% | Potency [4] > 20.6 µM

OC1CN=C2Sc3ccccc3N2C1 (centres undefined)
inactive: activity change, negative = inhibition [1] 1.76% | activity change, negative = inhibition [2] -2.78% | activity, negative = inhibition [3] -3.59% | Potency [4] > 20.6 µM

CC(C)OC(=O)[C@H]1[C@H](c2ccc(Cl)cc2)[C@@](C#N)(C(N)=O)[C@@H]2C=CC(C(N)=O)=CN21
inactive: activity change, negative = inhibition [1] -13.7% | activity change, negative = inhibition [2] -5.51% | activity, negative = inhibition [3] -11.5% | Potency [4] > 20.6 µM

CCOC(=O)C1CCCN(c2nc3ccccc3nc2C(C#N)C(=O)OCCOC)C1 (centres undefined)
inactive: activity change, negative = inhibition [1] -28.5% | activity change, negative = inhibition [2] -3.48% | activity, negative = inhibition [3] -2.06% | Potency [4] > 20.6 µM

Cc1ccc(C(=O)C2=C(O)C(=O)N(c3ncccn3)C2c2ccc(Cl)cc2)o1 (centres undefined)
inactive: activity change, negative = inhibition [1] -14% | activity change, negative = inhibition [2] 23% | activity, negative = inhibition [3] -10.8% | Potency [4] > 20.6 µM

CC1(C)CC(=O)C2=C(C1)N(Cc1ccco1)C(=O)C2(NC(=O)c1cccnc1)C(F)(F)F (centres undefined)
inactive: activity change, negative = inhibition [1] -3.2% | activity change, negative = inhibition [2] -3.77% | activity, negative = inhibition [3] -9.45% | Potency [4] > 20.6 µM

CCNC(=O)COn1c(SCC(=O)NCC)nc2ccccc2c1=O
inactive: activity change, negative = inhibition [1] -9.03% | activity change, negative = inhibition [2] 9.09% | activity, negative = inhibition [3] 8.5% | Potency [4] > 20.6 µM

CC(=O)Oc1ccccc1C1OC(=O)c2ccccc2N1C(C)=O (centres undefined)
inactive: activity change, negative = inhibition [1] 14.3% | activity change, negative = inhibition [2] 12.4% | activity, negative = inhibition [3] 5.01% | Potency [4] > 20.6 µM

CC12CN3CC(=O)N4CC5(C)CN(CC(C)(C4)C5=O)C(=O)CN(C1)CC(C)(C3)C2=O
inactive: activity change, negative = inhibition [1] -1.13% | activity change, negative = inhibition [2] 2.81% | activity, negative = inhibition [3] 0.401% | Potency [4] > 20.6 µM

O=C(Oc1cccnc1)c1ccco1
inactive: activity change, negative = inhibition [1] 7.51% | activity change, negative = inhibition [2] 5.81% | activity, negative = inhibition [3] 8.88% | Potency [4] > 20.6 µM

CCSc1nnc(N(CCC(=O)O)CCC(=O)O)s1
inactive: activity change, negative = inhibition [1] 2.21% | activity change, negative = inhibition [2] 5.3% | activity, negative = inhibition [3] -4.16% | Potency [4] > 20.6 µM

C1CNCCNCCNCCN1
inactive: activity change, negative = inhibition [1] -9.33% | activity change, negative = inhibition [2] 6.5% | activity, negative = inhibition [3] -0.788% | Potency [4] > 20.6 µM

CC1(C)CC(=O)C2=C(C1)OC(N)=C(C#N)C21C(=O)N(CN2CCOCC2)c2ccccc21 (centres undefined)
inactive: activity change, negative = inhibition [1] 15.6% | activity change, negative = inhibition [2] 1.95% | activity, negative = inhibition [3] 5.03% | Potency [4] > 20.6 µM

CC(=O)Oc1ccc2c(C)cc(=O)[nH]c2c1
inactive: activity change, negative = inhibition [1] 8.38% | activity change, negative = inhibition [2] -13.4% | activity, negative = inhibition [3] -3.86% | Potency [4] > 20.6 µM

CNc1ccccc1-c1nc2ccccc2n(C)c1=O
inactive: activity change, negative = inhibition [1] 11.2% | activity change, negative = inhibition [2] -2.49% | activity, negative = inhibition [3] 12% | Potency [4] > 20.6 µM
